ChEMBL document CHEMBL1157539, “Thousands of chemical starting points for antimalarial lead identification” (Nature, 2010)

Legend:
Assay type in all cases: functional
Plasmodium falciparum [1] = test: GSK_TCMDC: Inhibition of Plasmodium falciparum 3D7 in whole red blood cells, using parasite LDH activity as an index of growth. Test compounds present at 2uM
Plasmodium falciparum [2] = test: GSK_TCMDC: Inhibition of Plasmodium falciparum Dd2 in whole red blood cells, using parasite LDH activity as an index of growth. Test compounds present at 2uM
HepG2 = test: GSK_TCMDC: Percent inhibition of human HepG2 cell line. Test compounds present at 10uM.

| SMILES | Inhibition (Plasmodium falciparum [1]) [%] | Inhibition (Plasmodium falciparum [2]) [%] | Inhibition (HepG2) [%] |
| --- | --- | --- | --- |
| Cc1ccc(Nc2nc(C)cc(Nc3cccc(NS(C)(=O)=O)c3)n2)cc1 | 96 | 8 | 0 |
| O=C(O)C(F)(F)F.O=[N+]([O-])c1cccc(CNC2CCN(Cc3ccc(C(F)(F)F)cc3)CC2)c1 | 99 | 28 | 0 |
| O=C(Nc1cccc(F)c1)NC1CCN(CCCCCNC(=O)C2CC2c2ccc(Cl)c(Cl)c2)CC1 (stereo not given) | 100 | 12 | 41 |
| Cc1cc(=NN=Cc2ccc(F)cc2)c2ccc(F)cc2[nH]1 | 99 | 30 | 0 |
| Fc1ccc2[nH]c3c(NCCCN4CCOCC4)ncnc3c2c1 | 98 | 2 | 14 |
| CC(Nc1cc(-c2ccccn2)nc(-c2ccccn2)n1)c1ccccc1 (stereo not given) | 85 | 98 | 61 |
| COc1c(C2CCN(CCCCNC(=O)c3ccc(-c4ccc(C#N)cc4)cc3)CC2)cc(Cl)c2c1CCCC2 | 93 | 59 | 45 |
| Cc1noc(C)c1-c1ccc(C(=C2CCCCCC2)c2ccc(O)cc2)cc1 | 100 | 96 | 0 |
| O=c1cc(NCCCCNCc2cccc(Cl)c2)[nH]c2ccccc12 | 98 | 41 | 2 |
| Cc1ccoc1C(=O)Nc1cccc(-c2cccc(-c3nc4cccc(C)c4[nH]3)c2)c1 | 100 | 79 | 17 |
| c1ccc2c(c1)ncc1c3ccccc3[nH]c21 | 95 | 36 | 0 |
| N#Cc1ccc2[nH]cc(C(=O)CCCCCN(Cc3ccccc3)Cc3ccccc3)c2c1 | 93 | 97 | 10 |
| Cc1nc(-c2cccc(C(=O)N(Cc3cncn3Cc3cccc(C(F)(F)F)c3)CC3CC3)c2)cs1 | 97 | 17 | 7 |
| COc1cc2c(Nc3cccc(NC(=O)c4ccccc4)c3)ncnc2cc1OCCCN1CCOCC1 | 100 | 100 | 0 |
| CCCCCn1c(Sc2ccc(C#N)c([N+](=O)[O-])c2)nnc1-c1cccs1 | 91 | 38 | 19 |
| Fc1cc(Cl)ccc1Nc1ccnc2cc(I)ccc12 | 90 | 10 | 11 |
| O=C(Cc1cccc(O)c1)Nc1ccc(-c2cccc(-c3nc4cc(C(F)(F)F)ccc4[nH]3)c2)cc1 | 86 | 1 | 14 |
| COc1cccc(N(CCCN2C(=O)c3cccc4cccc(c34)C2=O)C(=O)c2ccccc2C)c1 | 86 | 70 | 20 |
| CCN(CC)c1ccc2nc(N)nc(N)c2c1Cl.Cl | 92 | 1 | 62 |
| O=C(NCC1CCC(CNCCc2ccccc2)CC1)Nc1ccc(Cl)c(Cl)c1 (stereo not given) | 96 | 0 | 24 |
| CCCn1cnc2cc(C(=O)Nc3ccc(-c4cccc(CN(C)C)c4)cc3)ccc2c1=O | 95 | 6 | 26 |
| c1ccc(COc2ccc(C3CCCCC3)cc2)nc1 | 99 | 1 | 0 |
| O=C(O)C(F)(F)F.OCCN1CCN(Cc2cccc(-c3ccc(-c4nc5cc(C(F)(F)F)ccc5[nH]4)cc3)c2)CC1 | 100 | 85 | 19 |
| N#Cc1ccc(N[C@@H](CC2CCCCC2)C(=O)N[C@@H]2CCCc3ccccc32)c2ccccc12.O=C(O)C(F)(F)F | 99 | 99 | 12 |
| CS(=O)(=O)N(c1cccc(F)c1)c1cc(C(=O)N[C@@H](Cc2ccccc2)[C@H](O)CNCc2cccc(C(F)(F)F)c2)cc(N2CCCC2=O)c1.O=CO | 98 | 92 | 14 |
| CC(C)(C)C1CCC(CC2=C(C(=O)O)c3ccccc3C2=O)CC1 (stereo not given) | 91 | 56 | 0 |
| CC(C)(C)C(=O)Nc1ccc(C(=O)Nc2cccc(-c3nc4ccccc4[nH]3)c2)cc1 | 96 | 62 | 56 |
| CN1CCC(C(=O)N(Cc2ccc(-c3ccc(CNCCc4ccccc4)cn3)cc2)C2Cc3ccccc3C2)CC1.O=C(O)C(F)(F)F | 88 | 97 | 65 |
| Cc1cc2c(cc1Cl)N(C(=O)Nc1cc(F)cc(-c3cncnc3)c1)CC2 | 96 | 59 | 0 |
| COc1ccc(Cl)cc1S(=O)(=O)Nc1cccc(CCN2CCC(N3CCCCC3)CC2)c1 | 100 | 9 | 33 |
